The values below come from PubChem BioAssay (NCI).

Holding throughout (test): NCI-60 one-dose screen, 48 h (100 = growth as untreated, 0 = no growth, -100 = all killed)
Conditions in all cases: 10 µM unless noted

Assay [1] has as its system T-47D breast.
For assay [2], the system named is BT-549 breast.
For assay [3], the system named is MDA-MB-435 melanoma.
For assay [4], the system named is SW-620 colon.
In assay [5] the test system is MCF7 breast.
For assay [6], the system named is HCT-116 colon.
Assay [7] relates to HCC-2998 colon.
In assay [8] the test system is KM12 colon.

Compounds without any hit were thinned out: in the full panel of roughly 83,000, 20% have a hit.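 In brief: 96-well plates, 48 h treatment, single concentration, percent growth endpoint.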 A number with no mark means an inactive call. Calls of active or inactive are those of the source. How the source made its calls: active means growth percent below 10; inactive means the rest.

For the compound `COc1ccc(-c2nn(-c3ccc(NC(=O)Nc4ccc(Cl)c(C(F)(F)F)c4)cc3)cc2-c2ccncc2)cc1Cl`, the growth in assay [1] was 24.7%; in assay [2], 0.583% (active); in assay [3], -16.6% (active); in assay [4], 3.24% (active); in assay [5], 7.96% (active); in assay [6], -7.68% (active). Moreover, the growth in assay [7] is 11.3%; in assay [8], 0.474% (active).
Consider `COc1ccccc1S(=O)(=O)Nc1ccc2c3c(cc(-c4cnn(C5CC5)c4)nc13)C(=O)N2C`, for which the growth was 69.9% in assay [1]; 90% in assay [2]; 52.4% in assay [3]; 68.5% in assay [4]; 29.6% in assay [5]; 60% in assay [6]. Also, the figures for the growth in assay [7] and in assay [8] were 75.4% and 56.3%, respectively.
`CC(C)(c1ccc(OCC(O)CNCc2ccco2)cc1)c1ccc(OCC(O)CNCc2ccco2)cc1` (stereo not drawn): the growth in assay [1] was 72.4%; in assay [2], 88.7%; in assay [3] it was 89.5%; in assay [4], 90.3%; in assay [5] it was 85.4%; in assay [6], 60.2%. The growth in assay [7] was 46.6%; in assay [8] it was 82.6%.
In the case of `COC(=O)c1ccc2c(c1)Oc1ccc(Cl)cc1-c1cc(C)nn1-2`, the growth in assay [1] was 71.7%; in assay [2] it was 96%; in assay [3] it was 97.5%; in assay [4], 68.5%; in assay [5], 79.4%; in assay [6] it was 44%. For the same compound, the growth in assay [7] was 100%; in assay [8], 87.7%.
With `O=c1cc(Cl)[nH]c(=O)[nH]1`, the growth in assay [1] was 95.1%; in assay [2], 103%; in assay [3], 111%; in assay [4] it was 106%; in assay [5], 92.5%; in assay [6], 101%. Moreover, the growth in assay [7] was 93.5%; in assay [8], 105%.
On to `CC(C)(C)OC(=O)NCc1cccc(N=C=S)c1`, for which the growth was 11.2% in assay [1]; 10.3% in assay [2]; 51% in assay [3]; 60.2% in assay [4]; 29.5% in assay [5]; 56.2% in assay [6]. Besides, the growth was 57% in assay [7] and 51.6% in assay [8].
Consider `CS(=O)(=O)OCC(COS(C)(=O)=O)C(c1ccccc1)c1ccccc1`, for which the growth was 100% in assay [1]; 97.3% in assay [2]; 105% in assay [3]; 99.3% in assay [4]; 101% in assay [5]; 95.9% in assay [6]. In addition, the growth in assay [7] was 109%; in assay [8] it was 104%.
For `O=C(Nc1cccc(-n2ccc3c(NC(=O)c4ccccc4)nccc32)c1)Nc1ccc(Cl)c(C(F)(F)F)c1`, the growth in assay [1] was 54.3%; in assay [2], -5.15% (active); in assay [3], -15.4% (active); in assay [4] it was 25.2%; in assay [5], 19.5%; in assay [6], 3.34% (active). Moreover, the growth is 17.2% in assay [7] and -16.4% (active) in assay [8].
For `CCn1cc(C(=O)O)c(=O)c2cc(F)c(N3CCN(CC(=O)Nc4ccc(C(C)=O)cc4)CC3)cc21`, the growth in assay [1] was 92%; in assay [2] it was 109%; in assay [3] it was 102%; in assay [4] it was 103%; in assay [5] it was 99.1%; in assay [6], 104%. Moreover, the growth in assay [7] is 96.2%; in assay [8], 97.4%.
Take `Clc1ccc2c(NCCNc3nc(Cl)nc4ccccc34)ccnc2c1`: the growth was -63.6% (active) in assay [1]; -65.6% (active) in assay [2]; -89.4% (active) in assay [3]; -77.1% (active) in assay [4]; -63.8% (active) in assay [5]; -96.7% (active) in assay [6]. For the same compound, the growth in assay [7] is -64.1% (active); in assay [8] it was -76.5% (active).
On to `O=C1CCC(=O)N1C1CCCCC1`, for which the growth in assay [1] is 85.8%; in assay [2], 102%; in assay [3], 99.5%; in assay [4], 105%; in assay [5], 96.2%; in assay [6] it was 99%. For the same compound, the growth in assay [7] was 103%; in assay [8], 101%.
On to `CCc1c(C)c2cc(-n3c(-c4ccc(OC)cc4)csc3=N)c(O)c(C)c2oc1=O`, for which the growth in assay [1] was -0.0975% (active); in assay [2], 5.21% (active); in assay [3], 0.357% (active); in assay [4] it was 22.9%; in assay [5], 9.39% (active); in assay [6], 8.8% (active). Besides, the results for the growth in assay [7] and in assay [8] were 36.2% and 12.7%, respectively.
For the compound `COc1ccc(-c2cnc(-c3ccc(F)cc3)[nH]2)cc1`, the growth in assay [1] is 86.9%; in assay [2], 314%; in assay [3], -6.97% (active); in assay [4], 18.6%; in assay [5] it was 26.3%; in assay [6], -68.8% (active). In addition, the growth in assay [7] is -10% (active); in assay [8], 30.6%.
For the compound `CCOC(=O)c1noc2c1CCc1cn(Cc3cc(OC)cc(OC)c3)cc1-2`, the growth is 94.7% in assay [1]; 91.5% in assay [2]; 103% in assay [3]; 103% in assay [4]; 94.9% in assay [5]; 92.3% in assay [6]. Besides, the growth in assay [7] is 88.9%; in assay [8], 100%.
On to `CN(C)c1ccc2cc(-c3nc4ccccc4s3)c(N)nc2c1`, for which the growth was 48.5% in assay [1]; 61.8% in assay [2]; 5.06% (active) in assay [3]; 43.6% in assay [4]; 19.7% in assay [5]; 43.8% in assay [6]. Also, the growth in assay [7] was 77.6%; in assay [8], 26.9%.
As to `COc1ccc(C2=NN(C(=O)COc3ccc(Cl)cc3)C(O)(c3cc(F)c(Cl)cc3Cl)C2)cc1OC` (stereo not drawn), the growth in assay [1] was -51.1% (active); in assay [2], -76% (active); in assay [3], 8.66% (active); in assay [4] it was -84.8% (active); in assay [5], 7.79% (active); in assay [6], -69.1% (active). Besides, the growth in assay [7] was 78.4%; in assay [8], 60.4%.
